“And” between values parts separate entries of the source, which are not always exact repeats. Equal entries are not always repeated. The source made the active and inactive calls.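 How the source made its calls: active means compounds whose cell count with miR-34 switched on is under 0.7 times the count with it off; inactive means the rest.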 Peptide text beside a SMILES is read from it. * marks the point of attachment. CH2Cl = ClC*

The first experiment can be described thus: viability loss with induced miR-34 in A549 – imaging, A549 dox-inducible miR-34, nuclei and caspase counts, primary screen (AID 1347080). Further: test concentration not given here. As to conditions: A549 miR-34 inducible, Hoechst nuclei count, 48 h; hits give low values.
With `N#CC(C#N)=NNc1ccc(OC(F)(F)F)cc1`, the fold change is 1.05 (inactive).

Turning to `CC1OC(O[C@H]2C[C@@H](O)[C@]3(CO)[C@H]4[C@H](O)C[C@]5(C)[C@@H](C6=CC(=O)OC6)CC[C@]5(O)[C@@H]4CC[C@]3(O)C2)C(O)C(O)C1O` (stereo partly specified), the fold change was 0.802 (inactive).

Regarding `N[C@H]1C[C@@H]1c1ccccc1`, the fold change is 0.858 (inactive).

As to `C[C@H](N)C(=O)N[C@@H](C)C(=O)N[C@@H](Cc1ccccc1)C(=O)CCl` (H-Ala-Ala-Phe-CH2Cl), the fold change is 0.806 (inactive).

Turning to `CC[C@@]1(O)C(=O)OCc2c1cc1n(c2=O)-c2cc3ccccc3nc2C1`, the fold change is 1.01 (inactive).

In the case of `CC(C)(O)[C@H]1O[C@H]2CC[C@@]3(C)[C@@](O)(CC[C@H]4Cc5c([nH]c6ccccc56)[C@@]43C)C2=CC1=O`, the fold change is 1.09 (inactive).

Regarding `CO[C@@H]1C[C@@H](C[C@H]2CC[C@H](C)[C@H]([C@@H](C)C(=O)O)O2)O[C@]2(O[C@](C)([C@H]3CC[C@@](C)([C@@H]4O[C@@H]([C@H]5O[C@@](O)(CO)[C@H](C)C[C@@H]5C)C[C@@H]4C)O3)C[C@H]2C)[C@@H]1C`, the fold change is 0.993 (inactive).

On to `C=C1[C@@H](C)[C@H]2[C@H](Cc3ccccc3)NC(=O)[C@]23OC(=O)/C=C/[C@H](O)CCC[C@@H](C)C/C=C/[C@H]3[C@@H]1O`, for which the fold change was 1.14 (inactive).

`CCCCCCC(=O)O[C@H]1CC[C@H]2[C@@H]3C[C@H](O)C4=CC(=O)CC[C@]4(C)[C@H]3CC[C@]12C`: the fold change was 0.966 (inactive).

As for `C[C@@]1(CO)[C@H](O)CC[C@@]2(C)[C@H]1CC[C@H]1C[C@@H]3C[C@@]12CC[C@]3(O)CO`, the fold change was 1.03 (inactive).

For the compound `COC[C@H]([C@@H](O)[C@@H](O)C(=O)NCC[C@@H](C)c1nc(/C=C/C[C@H]2OC3(C[C@H](O)[C@H]2C)OC([C@@H](C[C@@H](O)[C@@H](C)[C@@H](O)[C@@H](C)/C=C(C)/C(C)=C/C=C/C(C)=C\C#N)OC)[C@@H](OP(=O)(O)O)C3(C)C)co1)N(C)C` (stereo partly specified), the fold change is 0.801 (inactive).

Take `CC(C)CC(NP(=O)(O)OC1OC(C)C(O)C(O)C1O)C(=O)NC(Cc1c[nH]c2ccccc12)C(=O)O` (stereo unspecified): the fold change is 0.95 (inactive).

For `COC[C@H]1OC(=O)c2coc3c2[C@@]1(C)C1=C(C3=O)[C@@H]2CCC(=O)[C@@]2(C)C[C@H]1OC(C)=O`, the fold change was 0.997 (inactive).

Take `COC(=O)[C@@]1(O)CC2OC1(C)n1c3ccccc3c3c4c(c5c6ccccc6n2c5c31)C(=O)NC4` (stereo partly specified): the fold change was 0.903 (inactive).

As for `C/C1=C/C(=O)O[C@@H]2C[C@@H](CC[C@H](C)/C=C\CC1)O[C@@](O)([C@@H]1CSC(=O)N1)C2`, the fold change was 1.2 (inactive).

Take `CCOC(=O)CN1C(=O)CC(C[C@@H](O)C2C[C@@H](C)C[C@H](C)C2=O)CC1=O` (stereo partly specified): the fold change was 1.01 (inactive).

Still in this experiment, the particulars now being: A549 miR-34 inducible, Hoechst nuclei count, 48 h; hits give low values; cell number ratio, induced over uninduced.
For the compound `CCCC(=O)N[C@H]1CCOC1=O`, the fold change is 0.907 (inactive).

`CCCCC/C=C\C/C=C\C/C=C\C/C=C\CCCC(=O)NC(CO)CO`: the fold change was 0.961 (inactive).

Take `C=C(C)[C@@H]1CCC(C)=C[C@H]1c1c(C)cc(O)cc1O`: the fold change is 0.943 (inactive).

Consider `CCCCCC(=O)N[C@H]1CCOC1=O`, for which the fold change was 0.883 (inactive).

With `C=C1[C@@H](C)[C@H]2[C@H](Cc3ccccc3)NC(=O)C23[C@H](OC(C)=O)/C=C/[C@](C)(O)C(=O)[C@@H](C)C/C=C/[C@H]3[C@@H]1O` (stereo partly specified), the fold change was 1.3 (inactive).

For `CCCCC/C=C\C/C=C\C/C=C\C/C=C\CCCC(=O)NCCCC(=O)O`, the fold change was 0.955 (inactive).

Turning to `N[C@H]1C[C@@H]1c1ccccc1`, the fold change was 0.985 (inactive).

Regarding `CCCCC/C=C\C/C=C\C/C=C\C/C=C\CCCC(=O)Nc1cccc([N+](=O)[O-])c1`, the fold change is 0.95 (inactive).

Turning to `CCCCCC(/C=C/C=O)OO` (stereo unspecified), the fold change is 0.987 (inactive).

As for `CCCCC/C=C\C/C=C\C/C=C\C/C=C\CCCC(=O)OCCN`, the fold change was 0.993 (inactive).

In the case of `Cc1cc(C(C#N)c2ccc(Cl)cc2)c(Cl)cc1NC(=O)c1cc(I)cc(I)c1O` (stereo unspecified), the fold change was 0.964 (inactive) and 0.906 (inactive) and 0.861 (inactive).

`CCNC(=O)[C@H]1O[C@@H](n2cnc3c(N)ncnc32)[C@@H](O)C1O` (stereo partly specified): the fold change was 0.967 (inactive).

With `CO/C1=C\C(C)=C\[C@@H](C)[C@@H](O)[C@@H](C)C/C(C)=C/C=C/[C@H](OC)[C@@H]([C@@H](C)[C@@H](O)[C@H](C)[C@@]2(O)C[C@@H](O)[C@H](C)[C@@H](C(C)C)O2)OC1=O`, the fold change is 1.05 (inactive).

`CCCCC/C=C\C/C=C\C/C=C\C/C=C\CCCC(=O)NCCOP(=O)(O)O`: the fold change is 0.994 (inactive).

With `CCCCC/C=C\C/C=C\C/C=C\C/C=C\CCCC(=O)NC[C@@H](C)O`, the fold change is 0.961 (inactive).

Turning to `CCCCC/C=C\C/C=C\C/C=C\C/C=C\CCCC(=O)N[C@@H](C)CO`, the fold change was 1.04 (inactive).

In the case of `COC(C/C=C/C=C/CC/C=C\CC(C)/C=C\C(=C/C(=O)O)CC(=O)O)/C(C)=C\C=C(/C)C(=O)O` (stereo unspecified), the fold change is 0.975 (inactive).

In the case of `CNCCCCCCN(C)N(O)N=O`, the fold change is 0.998 (inactive).

For `CCCCCCCC/C=C\CCCCCCCC(=O)Nc1ccccc1`, the fold change is 1.04 (inactive).

Turning to `CCCCC/C=C\C/C=C\C/C=C\C/C=C\CCCC(=O)NOCCO`, the fold change was 0.931 (inactive).

With `CCCCC/C=C\C/C=C\C/C=C\C/C=C\CCCC(=O)O[C@H](COC(=O)CCCCCCCCCCCCCCCCC)COP(=O)([O-])OCC[N+](C)(C)C`, the fold change was 0.924 (inactive).

Regarding `OOCCC/C=C/c1ccccc1`, the fold change was 0.959 (inactive).

On to `COc1cc(/C=C\c2ccc(OC)c(O)c2)cc(OC)c1`, for which the fold change was 0.917 (inactive).

Consider `CCCCC/C=C\C/C=C\C/C=C\C/C=C\CCCC(=O)N[C@H](C)COP(=O)(O)O`, for which the fold change is 1.03 (inactive).

Regarding `CCCCC/C=C\C/C=C\C/C=C\C/C=C\CCCC(=O)Nc1ccc(O)cc1C`, the fold change was 1.03 (inactive).

The values above are taken from PubChem BioAssay.
